Experimental findings from PubChem BioAssay AID463173 (ICCB-Longwood Screening Facility, Harvard Medical School, 2010) are described below.

Each structure is given as a SMILES string. Screen size: about 52,000 compounds; about 4,300 (8.3%) were called active. The entries come from a sample that favours actives as a whole. Values without a mark were called inactive. No stated cut-off is given here; in the data, active means survival mostly below about 52% (no sharp cut-off); inactive means mostly above about 56%.

This assay deals with DeltatarO mutant. The experiment in a line: growth inhibition of S. aureus wild type versus tarO mutant, primary screen, teichoic acid synthesis inhibitors, RN4220, OD600 (AID 463173). To be noted: OD600, 18 h, active compounds read low, screened at 18.75 µg/mL (by protocol).
Consider `COc1ccc(CCN2C(=O)c3[nH]nc(-c4ccccc4O)c3C2c2cccc(OC)c2)cc1` (centres undefined), for which the survival is 66%. Then `COC(=O)c1c(NC(=O)/C=C/c2ccc(OC)cc2)sc2c1CCC2`, with 102%; and `Cc1cccc(C(=O)Nc2ccc(N3CCC(CCN4CCOCC4)CC3)c(C(=O)O)c2)c1`, with 66%. Then `CCOC(=O)c1c(NC(=O)/C=C/c2ccc(OCC)cc2)sc2c1CCC2`, with 145%; and `Cc1c(Cl)cccc1NC(=O)c1ccc2c(c1)nnn2C1CCCC1`, with 108%.

For the molecule `CC(=O)Nc1ccc(Nc2nc3ccc(Cl)cc3n3cnnc23)cc1`, the survival is 99%.

Turning to `C=Cn1c(=N)n(C)c2ccccc21`, the survival was 70%. The figure for `Cc1cc(OCC(=O)Nc2cc(-c3nc4ccccc4[nH]3)ccc2C)ccc1Cl` is 96%. Then `Cc1ccc(-c2nc(CNC(=O)Nc3ccccc3)c(C)o2)cc1`, with 71%; and `Cc1ccccc1C(=O)OCc1cc(=O)n2nc(-c3cccs3)sc2n1`, with 117%; and `N#Cc1cccc(NC(=O)C2CCN(c3ncccn3)CC2)c1`, with 66%. On to `COc1ccccc1NC(=O)C1=C(C)Nc2nc(CCCO)nn2C1c1cccc(O)c1` (centres undefined), for which the survival was 144%. The figure for `COc1ccc(N2CCN(S(C)(=O)=O)CC2)cc1` is 86%; for `O=S(=O)(Nc1ccc(O)cc1)c1cccs1` it is 83%. Then `CCCCC(CC)CNC(=O)CN(C)S(=O)(=O)c1ccc2c(c1)c(=O)n(C)c(=O)n2C` (centres undefined), with 73%; and `CCOC(=O)c1ccccc1NC(=O)c1nn(C)c2c1COc1ccccc1-2`, with 59%. Then `CC1CCN(C(=O)c2ccc3c(c2)N(Cc2ccccc2F)C(=O)c2ccccc2S3(=O)=O)CC1`, with 80%; and `O=C(CSC1=Nc2ccccc2C2=NC(Cc3ccccc3)C(=O)N12)Nc1ccccc1` (centres undefined), with 74%. `O=c1[nH]c(C2CCCNC2)nc2c1nnn2Cc1ccccc1` (centres undefined): the survival was 98%.

Consider `CC(C)(C)NC(=O)COc1ccc(CNc2ccc3c(c2)OCCO3)cc1`, for which the survival is 87%.

As to `O=C(CCn1ccc2cc(S(=O)(=O)N3CCCC3)ccc21)NCc1cccc(Cl)c1`, the survival is 17% (active). Regarding `COc1cc(S(=O)(=O)N2CCCCC2C)c(OC)cc1Cl` (centres undefined), the survival was 114%. Consider `O=C(NCCc1nc2ccccc2n1Cc1ccc(Cl)cc1)c1ccccc1`, for which the survival is 72%. Then `Cc1ccc2c(CC(=O)Nc3ccc(S(=O)(=O)N4CCCCC4C)cc3)coc2c1C` (centres undefined), with 53%. The figure for `CCOc1ccc(NC(=O)C2CCC(CNS(=O)(=O)c3ccc4c(c3)CCCC(=O)N4)CC2)cc1` (centres undefined) is 47% (active); for `Cc1cccc(N2CCN(C(c3ccc(F)cc3)c3nnc(-c4ccccc4)o3)CC2)c1C` (centres undefined) it is 39% (active). The figure for `CCOCCCNC(=O)c1cc2c(=O)[nH]c3ccccc3c2n1C` is 116%. For `Cc1ccc(NCc2cccn2-c2nnc(N3CCC(C(=O)NCc4ccc(OC(C)C)cc4)CC3)s2)cc1`, the survival was 69%. Then `O=C(Nc1ccc(S(=O)(=O)N2CCC(c3nc4ccccc4s3)CC2)cc1)c1ccc(F)cc1`, with 63%. Consider `CCCCOc1ccc(Cn2c(=O)oc3ccccc32)cc1`, for which the survival is 127%. The figure for `O=c1c2sc3ccccc3c2n(Cc2cccc(Cl)c2)c(=O)n1Cc1ccccc1` is 66%; for `CCc1c(C)sc2c1CCN(Cc1ccccc1F)C2c1ccccc1` (centres undefined) it is 102%; for `Cc1cc2oc(C(=O)N(Cc3ccc(N(C)C)cc3)CC3CCCO3)c(C)c2cc1Cl` (centres undefined) it is 65%. The figure for `COc1ccccc1N1CCN(S(=O)(=O)c2ccc(-c3ccno3)cc2OC)CC1` is 86%; for `Cc1ccc(N2C(=O)CS(=O)(=O)C23C(=O)N(Cc2ccccc2F)c2ccccc23)cc1Cl` (centres undefined) it is 60%. Then `CN(CCCN1C(=O)c2ccccc2C1=O)CCCN1C(=O)c2ccccc2C1=O`, with 93%; and `Cc1ccc(OCC(=O)OCc2cc(=O)n3nc(-c4cccs4)sc3n2)cc1C`, with 102%; and `CCNC(=S)N1CCC(C(=O)c2ccc(Cl)cc2)CC1`, with 84%. As to `COc1ccc(Cl)cc1C(=O)Nc1ccc2oc(-c3ccc(C(C)(C)C)cc3)nc2c1`, the survival was 82%.

Take `CCc1ccccc1NC(=O)N1CC(C)Sc2ccccc21` (centres undefined): the survival is 77%. Then `O=C(CCCc1ccccc1)NC1CC(=O)N(c2cccc(F)c2)C1` (centres undefined), with 120%; and `Cc1ccc(NC(=O)c2cc(-c3cccs3)nc3ccccc23)c(C)c1`, with 57% (active). Then `N#CSc1ccc2nc(N)sc2c1`, with 66%; and `CCOC(=O)c1cccc(NC(=O)[C@@H](c2ccccc2)N2Cc3ccccc3C2=O)c1`, with 58%. Then `CCC1Oc2ccc(C)cc2N(CC(=O)NCCc2ccccc2)C1=O` (centres undefined), with 80%. Regarding `COc1ccccc1NC(=O)CSc1nc2nccnc2c(=O)n1CCc1c[nH]c2ccccc12`, the survival was 38% (active). Then `COc1ccc(OCCn2c(C(C)Oc3ccccc3)nc3ccccc32)cc1` (centres undefined), with 48% (active); and `O=C(NCCCN1CCN(c2ccc(F)cc2)CC1)c1cc2c(s1)-c1ccccc1OC2`, with 55% (active); and `O=C(NCC(c1ccco1)S(=O)(=O)c1cccs1)c1ccc(F)c(F)c1` (centres undefined), with 75%. The figure for `CCCCNC(=O)CCn1c(=O)c2cccn2c2ccc(F)cc21` is 41% (active); for `CCOC(=O)c1c(NC(=O)COc2ccc(C(C)(C)C)cc2)sc2c1CCCC2` it is 75%; for `COc1ccc(-c2ccc(CCC(=O)O)n2-c2ccccc2O)cc1` it is 124%. The figure for `Cn1c(-n2cccc2)c(-c2c(-c3ccccc3)[nH]c3c2c(=O)[nH]c(=O)n3C)c(=O)[nH]c1=O` is 60%; for `CCN(CC)CCNC(=O)c1ccc(CSc2nc3ccncc3n2Cc2cccc(F)c2)cc1` it is 92%; for `CCOc1ccccc1NC(=O)c1cccc2c1C(=O)N(C1CCCCC1)C2` it is 92%.

Consider `COc1ccc(CNC(=O)Cc2ccc(NC(=O)N3CCSc4ncccc43)cc2)cc1`, for which the survival was 95%. The figure for `CCOCCc1nn2c(=O)cc(COC(=O)c3ccc4c(c3)OCO4)nc2s1` is 128%; for `Cc1ccc(-c2csc(=Nc3ccccc3)n2Cc2ccc3c(c2)OCO3)cc1` it is 73%.

For the molecule `CC(=O)Nc1ccc(NC(=O)CC(C)n2ccc(C)n2)cc1` (centres undefined), the survival is 52% (active). Then `O=C(Nc1ccc(F)cc1F)C(Cc1ccccc1)N1Cc2ccccc2C1=O` (centres undefined), with -4% (active). The figure for `CCCC(=O)N1CC(=O)Nc2ccc(Cl)cc2C1c1ccc(F)cc1` (centres undefined) is 50%; for `CCOC(=O)c1c(S(=O)(=O)N2CCC(C(=O)Nc3cccc(C)n3)CC2)c(C)n(C)c1C` it is 94%; for `Cc1nc(SCC(=O)N2c3ccccc3CCc3ccccc32)n[nH]1` it is 102%. Then `COc1ccc(S(=O)(=O)N2CCC(Oc3ccc(-n4cnnn4)cc3)CC2)cc1OC`, with 77%.

As to `Cn1c2ccccc2c2c(C(=O)N3CCN(c4ccc(F)cc4)CC3)cn(C3CCCCC3)c(=O)c21`, the survival was 132%. Consider `CN(c1ccccc1)S(=O)(=O)c1nnc(NC(=O)c2ccco2)s1`, for which the survival is 47%. Then `CCS(=O)(=O)c1ncc(Cl)c(C(=O)NCc2ccccc2)n1`, with 50%; and `COc1ccc(N2CCN(S(=O)(=O)c3ccc(-c4ccno4)cc3OC)CC2)cc1`, with 6% (active).

As for `CC(=O)N1c2ccccc2C(=O)C1N1CCN(c2cccc(C(F)(F)F)c2)CC1` (centres undefined), the survival is 91%.

In the case of `COc1ccc(NC(=O)c2oc3ccccc3c2NC(=O)Cc2coc3cc(C)ccc23)cc1`, the survival was 70%.

For `CCN(CC)CCNC(=O)c1[nH]c2ccccc2c1Sc1ccc(Cl)cc1`, the survival is 45%. The figure for `CCOC(=O)CN(Cc1ccccc1)C(C(=O)NC1CCCCC1)c1ccccc1` (centres undefined) is -1% (active); for `COc1cccc(OCCn2c(-c3ccc(Cl)cc3)nc3ccccc3c2=O)c1` it is 51%; for `COc1cccc(C(=O)NCCSc2c(-c3ccc(F)cc3)[nH]c3ccccc23)c1OC` it is 52%. In the case of `COc1ccc(NC(=O)CN2C(=O)C(=O)c3ccccc32)c(OC)c1`, the survival was 52% (active). As to `Cc1cccc(C(=O)OCc2cc(=O)n3ccsc3n2)c1`, the survival was 84%. The figure for `CCCCOc1ccc(C(=O)Nc2onc3c2CCCC3)cc1` is 49% (active). Then `COc1cc(NC(=O)C(CC(C)C)N2Cc3ccccc3C2=O)cc(OC)c1` (centres undefined), with 108%; and `CCCCOc1ccccc1Cn1c(=O)sc2ccccc21`, with -2% (active); and `CC(C)C(=O)Nc1ccc(NC(=O)c2ccccc2)nc1`, with 87%. Turning to `COc1cc(NS(=O)(=O)c2ccc3c(c2)CC(=O)N3)cc(OC)c1OC`, the survival was 74%. The figure for `CC(C)Oc1ccc(C(=O)Nc2nnc3n2CCS3)cc1` is 124%; for `Cc1ccccc1Cn1c(=O)n(-c2ccc(Cl)cc2)c(=O)c2c3c(sc21)CCCC3` it is 114%. The figure for `CCc1ccc(NC(=O)CCn2c(=O)c3cccn3c3ccccc32)cc1` is 48%; for `COc1cc(NC(=O)Cn2c(=O)n(C(C)C)c(=O)c3oc4ccccc4c32)cc(OC)c1` it is 47% (active). Regarding `CCc1ccc(S(=O)(=O)Nc2ccc3c(c2)sc(=O)n3C)cc1`, the survival is 91%. The figure for `COc1ccc(C)cc1NCc1nnc2n1CCCCC2` is 20% (active); for `Cc1ccc2nc(N(Cc3cccnc3)C(=O)c3ccc4c(c3)OCCO4)sc2c1` it is 70%. On to `Cc1ccc(-n2ncc3c(NCCCn4ccnc4)ncnc32)cc1C`, for which the survival is 84%.
